In PMC5700166:

What was measured:
Assay in all cases: protein-binding microarray (PBM); PBM: ~300 nM protein, 6 mM HEPES pH 7.8, 80 mM KCl, 0.5 mM EDTA, 0.5 mM EGTA, 6% glycerol, 35 ng/ul poly-dIdC, 1% milk, 1 h, room temperature; Ap Aiptasia and Nv Nematostella (sea anemones) / Co Capsaspora / Aq Amphimedon (sponge) / Dm Drosophila / Hu human; RHD is the Rel homology domain; high values mean tight binding
Conditions in all cases: dsDNA, one strand shown
GST-Ap-NF-kB RHD = molecular target: T1, GST-Ap-NF-kB RHD (Exaiptasia pallida (Aiptasia), UniProt A0A913YAJ5 2-422)
T1 sequence: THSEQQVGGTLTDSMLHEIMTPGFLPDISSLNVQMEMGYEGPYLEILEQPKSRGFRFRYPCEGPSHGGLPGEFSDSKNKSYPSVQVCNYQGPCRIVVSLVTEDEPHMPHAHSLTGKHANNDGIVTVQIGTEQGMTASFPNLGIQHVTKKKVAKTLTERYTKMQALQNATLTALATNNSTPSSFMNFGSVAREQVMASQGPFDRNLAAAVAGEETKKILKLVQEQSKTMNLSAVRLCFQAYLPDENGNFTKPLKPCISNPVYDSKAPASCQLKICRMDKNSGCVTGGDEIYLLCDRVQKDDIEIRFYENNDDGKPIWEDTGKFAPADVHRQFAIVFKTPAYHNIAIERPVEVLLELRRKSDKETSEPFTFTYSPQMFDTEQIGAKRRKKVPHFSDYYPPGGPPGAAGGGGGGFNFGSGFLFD

[1] = molecular target: T2, GST-Nv-NF-kB (Cys allele) (Nematostella vectensis, UniProt E5G601 2-411)
T2 sequence: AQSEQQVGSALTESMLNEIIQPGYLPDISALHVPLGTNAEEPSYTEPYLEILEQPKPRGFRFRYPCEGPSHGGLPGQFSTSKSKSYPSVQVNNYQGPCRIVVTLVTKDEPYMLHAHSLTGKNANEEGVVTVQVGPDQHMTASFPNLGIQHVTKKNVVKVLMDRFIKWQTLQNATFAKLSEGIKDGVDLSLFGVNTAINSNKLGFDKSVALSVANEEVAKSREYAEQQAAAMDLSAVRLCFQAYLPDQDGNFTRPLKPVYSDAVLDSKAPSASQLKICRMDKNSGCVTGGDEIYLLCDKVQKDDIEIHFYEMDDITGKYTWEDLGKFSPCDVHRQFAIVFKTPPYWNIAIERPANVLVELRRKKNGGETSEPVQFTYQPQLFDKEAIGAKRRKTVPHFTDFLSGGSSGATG

GST-Co-NF-kB = molecular target: T3, GST-Co-NF-kB (Capsaspora owczarzaki, UniProt F1ARL5 200-546)
T3 sequence: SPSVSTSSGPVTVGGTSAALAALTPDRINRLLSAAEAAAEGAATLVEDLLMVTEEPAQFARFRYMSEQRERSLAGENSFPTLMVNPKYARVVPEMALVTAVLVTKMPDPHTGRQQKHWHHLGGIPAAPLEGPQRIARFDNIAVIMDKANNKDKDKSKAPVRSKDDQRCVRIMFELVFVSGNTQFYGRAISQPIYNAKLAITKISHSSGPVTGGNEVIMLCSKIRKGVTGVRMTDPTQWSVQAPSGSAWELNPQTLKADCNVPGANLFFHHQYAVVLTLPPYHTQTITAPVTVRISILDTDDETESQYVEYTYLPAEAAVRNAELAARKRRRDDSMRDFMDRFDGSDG

GST-Dm-Relish = molecular target: T4, GST-Dm-Relish (Drosophila melanogaster, UniProt Q94527 99-473)
T4 sequence: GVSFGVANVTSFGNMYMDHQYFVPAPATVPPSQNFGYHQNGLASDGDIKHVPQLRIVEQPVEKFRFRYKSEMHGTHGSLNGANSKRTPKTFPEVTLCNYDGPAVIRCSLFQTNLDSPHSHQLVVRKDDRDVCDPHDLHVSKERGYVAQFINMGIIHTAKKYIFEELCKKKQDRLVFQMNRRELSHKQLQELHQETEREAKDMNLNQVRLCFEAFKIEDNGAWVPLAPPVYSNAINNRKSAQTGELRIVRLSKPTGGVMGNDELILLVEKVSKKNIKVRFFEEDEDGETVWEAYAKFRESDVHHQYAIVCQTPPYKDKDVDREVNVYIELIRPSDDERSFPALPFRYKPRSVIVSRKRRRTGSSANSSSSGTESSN

GST-Aq-NF-kB = molecular target: T5, GST-Aq-NF-kB (Amphimedon queenslandica, UniProt A9Y5G7 2-389)
T5 sequence: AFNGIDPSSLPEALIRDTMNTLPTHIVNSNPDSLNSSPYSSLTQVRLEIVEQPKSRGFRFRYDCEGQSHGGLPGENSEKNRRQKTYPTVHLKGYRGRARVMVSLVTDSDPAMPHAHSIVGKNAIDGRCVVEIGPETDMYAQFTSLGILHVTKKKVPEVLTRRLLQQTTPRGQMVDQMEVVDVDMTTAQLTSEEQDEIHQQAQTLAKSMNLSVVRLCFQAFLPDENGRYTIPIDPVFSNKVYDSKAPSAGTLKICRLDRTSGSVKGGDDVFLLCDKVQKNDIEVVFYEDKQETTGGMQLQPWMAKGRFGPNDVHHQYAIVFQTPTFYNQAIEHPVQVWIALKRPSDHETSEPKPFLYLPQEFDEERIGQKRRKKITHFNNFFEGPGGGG

Sequence: CCGATTAACATCAGGGAAATAAATGATGTTAATCGGGTCTTGATTCGCTTGACGCTGCTG
- binding signal (GST-Ap-NF-kB RHD): 2.39 z-score
- binding signal [1]: 4.44 z-score
- binding signal (GST-Co-NF-kB): 4.38 z-score
- binding signal (GST-Dm-Relish): 2.1 z-score
- binding signal (GST-Aq-NF-kB): 4.44 z-score

Sequence: CCGATTAACATCAGGGGACTATATGATGTTAATCGGGTCTTGATTCGCTTGACGCTGCTG
- binding signal (GST-Ap-NF-kB RHD): 5.4 z-score
- binding signal [1]: 4.97 z-score
- binding signal (GST-Co-NF-kB): 2.59 z-score
- binding signal (GST-Dm-Relish): 2.85 z-score
- binding signal (GST-Aq-NF-kB): 4.61 z-score

Sequence: CCGATTAACATCAGGGGGCATTATGATGTTAATCGGGTCTTGATTCGCTTGACGCTGCTG
- binding signal (GST-Ap-NF-kB RHD): 3.92 z-score
- binding signal [1]: 4.06 z-score
- binding signal (GST-Co-NF-kB): 2.64 z-score
- binding signal (GST-Dm-Relish): 2.7 z-score
- binding signal (GST-Aq-NF-kB): 4.27 z-score

Sequence: CCGATTAACATCAGGAACTACCCTGATGTTAATCGGGTCTTGATTCGCTTGACGCTGCTG
- binding signal (GST-Ap-NF-kB RHD): 2.97 z-score
- binding signal [1]: 2.75 z-score
- binding signal (GST-Co-NF-kB): 1.33 z-score
- binding signal (GST-Dm-Relish): 3.64 z-score
- binding signal (GST-Aq-NF-kB): 5.04 z-score

Sequence: CCGATTAACATCAAGTAAATCCCTGATGTTAATCGGGTCTTGATTCGCTTGACGCTGCTG
- binding signal (GST-Ap-NF-kB RHD): 2.24 z-score
- binding signal [1]: 2.71 z-score
- binding signal (GST-Co-NF-kB): 1.22 z-score
- binding signal (GST-Dm-Relish): 7.89 z-score
- binding signal (GST-Aq-NF-kB): 3.24 z-score

Sequence: CCGATTAACATCAAACACCCCCCTGATGTTAATCGGGTCTTGATTCGCTTGACGCTGCTG
- binding signal (GST-Ap-NF-kB RHD): 4.89 z-score
- binding signal [1]: 4.54 z-score
- binding signal (GST-Co-NF-kB): 4.93 z-score
- binding signal (GST-Dm-Relish): 5.5 z-score
- binding signal (GST-Aq-NF-kB): 5.86 z-score

Sequence: CCGATTAACATCACCCGATTCCCTGATGTTAATCGGGTCTTGATTCGCTTGACGCTGCTG
- binding signal (GST-Ap-NF-kB RHD): 2.55 z-score
- binding signal [1]: 2.62 z-score
- binding signal (GST-Co-NF-kB): 2.5 z-score
- binding signal (GST-Dm-Relish): 1.62 z-score
- binding signal (GST-Aq-NF-kB): 2.54 z-score

Sequence: CCGATTAACATCACACCACCCCCTGATGTTAATCGGGTCTTGATTCGCTTGACGCTGCTG
- binding signal (GST-Ap-NF-kB RHD): 3.79 z-score
- binding signal [1]: 2.72 z-score
- binding signal (GST-Co-NF-kB): 2.88 z-score
- binding signal (GST-Dm-Relish): 2.4 z-score
- binding signal (GST-Aq-NF-kB): 3.3 z-score

Sequence: CCGATTAACATCAGGGACACCCCTGATGTTAATCGGGTCTTGATTCGCTTGACGCTGCTG
- binding signal (GST-Ap-NF-kB RHD): 6.11 z-score
- binding signal [1]: 4.44 z-score
- binding signal (GST-Co-NF-kB): 3.39 z-score
- binding signal (GST-Dm-Relish): 7.09 z-score
- binding signal (GST-Aq-NF-kB): 6.84 z-score

Sequence: CCGATTAACATCACATTGTCCCCTGATGTTAATCGGGTCTTGATTCGCTTGACGCTGCTG
- binding signal (GST-Ap-NF-kB RHD): 4.03 z-score
- binding signal [1]: 4.18 z-score
- binding signal (GST-Co-NF-kB): 4.12 z-score
- binding signal (GST-Dm-Relish): 1.73 z-score
- binding signal (GST-Aq-NF-kB): 3.26 z-score
